Screens deposited in PubChem by several laboratories.
bovine MsrA act: bovine MsrA enzyme activators, primary screen, biochemical, absorbance, HTS; AID 602163, 2012; activation, % at 10.6 µM; purified bovine MsrA, absorbance read-out; 360,000 tested, 0.3% active; in the data active = activation above about 7.5%;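 note: 0% = vehicle and 100% = reference activator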
NadD inh: inhibitors of S. aureus NadD, primary screen, biochemical, colorimetric, uHTS | purified NadD enzyme, colorimetric absorbance read-out | inhibition, % at 20 µM | 360,000 tested, 0.78% active | AID 602399, 2012; in the data active = inhibition above about 26%
rCAG RNA binder: binders of r(CAG) RNA repeats, primary screen, biochemical, fluorescence. inhibition, % at 3 µM. AID 651821, 2012. 370,000 tested, 1.3% active. r(CAG) RNA repeat, TO-PRO-1 dye displacement fluorescence;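 active = inhibition above the plate cutoff, the mean of all test compounds on that plate plus 3 SD, cut at about 35% in these data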;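 note: 0% = DMSO alone and 100% = 100 µM mitoxantrone as full dye displacement; higher means more dye released from RNA so lower well fluorescence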
MsrA inh: bovine MsrA enzyme inhibitors, primary screen, biochemical, absorbance, HTS. purified bovine MsrA, absorbance read-out. inhibition, % at 15.5 µM. 360,000 tested, 0.75% active. AID 651718, 2012; in the data active = inhibition above about 4.5%;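 note: 0% = vehicle wells with enzyme and 100% = reference inhibitor wells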
rCAG binder conf: small molecules binding CAG repeat RNA – biochemical, fluorescence, confirmation; shares compounds with rCAG RNA binder; r(CAG) RNA repeat, TO-PRO-1 dye displacement fluorescence; inhibition, % at 3 µM; 4,300 tested, 70% active; AID 652065, 2013;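 active = inhibition above a per-plate cutoff, the mean inhibition of sample wells plus 3 SD, cut at about 35% in these data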;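 note: loss of TO-PRO-1 fluorescence as compound displaces dye from 1x1 AA loop RNA; 0% = DMSO only wells and 100% = 100 µM mitoxantrone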
DNA CAG counter: displacement of TO-PRO-1 from CAG DNA duplex, counter-screen for rCAG RNA repeat binder project, biochemical, fluorescence, TO-PRO-1 dye, d(CAG) DNA oligo. d(CAG) DNA oligo TO-PRO-1 dye displacement. 4,300 tested, 94% active. shares compounds with rCAG RNA binder. inhibition, % at 3 µM. AID 652068, 2013;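 active = inhibition above its plate's cutoff, the mean test-well inhibition plus 3 SD, cut at about 4.8% in these data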;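 note: 0% = DNA dye mix with DMSO and 100% = 100 µM mitoxantrone; hits displace the dye from DNA and so lower well fluorescence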
DNA CAG DR: inhibitors of DNA CAG/GTC TO-PRO-1 complex, dose response, counter-screen for rCAG RNA repeat binder project, biochemical, fluorescence, TO-PRO-1 dye. 250 tested, 20% active. DNA CAG/GTC duplex TO-PRO-1 dye displacement fluorescence. AID 686960, 2013. shares compounds with rCAG RNA binder. IC50, µM; in the data active = IC50 below about 10 µM
Active calls of the source: *; i = inactive; nt = not tested or not shown. A selection: hits, their analogues and other compounds. The true share with any hit is near 2.7%.

SMILES | bovine MsrA act | NadD inh | rCAG RNA binder | MsrA inh | rCAG binder conf | DNA CAG counter | others
CCOc1ccc(Cn2c(O)cc(=O)[nH]c2=O)cc1 | 7.5 | 5.9 | 46.6* | -0.6 | 12.0 | 4.0
Cc1ccc(C(C)C)c(OCc2ccc(C(=O)N/N=C/c3ccc(O)cc3O)cc2)c1 | -6.9 | 14.0 | 38.0* | 1.5 | 31.9 | 14.5*
CCOC(=O)Cc1csc(NC(=O)CSc2nc(-c3ccccc3)c(C#N)c(=O)[nH]2)n1 | 0.3 | 6.6 | 64.0* | 0.6 | 56.8* | 20.1*
O=C(CNC(=O)c1ccccc1Br)N/N=C\c1cc([N+](=O)[O-])cc(Br)c1O | -2.6 | 8.0 | 39.2* | 2.0 | 31.1 | 7.9*
Cc1nc(SCC(=O)NCc2ccco2)[nH]c(=O)c1C | -11.2 | -3.5 | -1.2 | -0.7 | nt | nt
COc1ccc(/C=C2\SC(=S)N(NS(=O)(=O)c3ccccc3)C2=O)c(OC)c1 | -4.5 | 8.2 | 38.9* | 2.9 | 73.5* | 33.9* | DNA CAG DR=i
O=C(Nc1ccccc1C(=O)O)c1cccc(NC(=O)c2ccc(Br)o2)c1 | -7.9 | -4.2 | 45.2* | 0.2 | 40.0* | 7.8*
CC1(C(=O)NS(=O)(=O)c2cccc(Cl)c2)CCN1C(=O)C1(c2ccc(Cl)cc2)CC1 (stereo unspecified) | 0.7 | 1.2 | 43.1* | -0.1 | 44.8* | 9.8*
Cc1ccc(OCCSc2nc3ccccc3n2CC(=O)O)c(C(C)C)c1 | -2.8 | 6.4 | 38.2* | 0.4 | 41.1* | 9.8*
COc1ccc(-n2nc(C(=O)NCC(=O)NCCC3=CCCCC3)c3ccccc3c2=O)cc1OC | -2.7 | -5.1 | 36.0* | 2.1 | 5.0 | 7.3*
O=[N+]([O-])c1cc(/C=N/O)ccc1N1CCCC1 | -4.3 | 6.4 | 3.5 | 3.0 | nt | nt
Cc1ccccc1S(=O)(=O)N1[C@@H](c2ccc(F)cc2)C(C(=O)O)=CC[C@H]1c1ccc(Cl)cc1 | -1.8 | 5.4 | 57.8* | 2.2 | 72.2* | 32.8* | DNA CAG DR=i
Cc1ccc(NC(=O)CN2C(=O)N/C(=C/c3ccc(C)o3)C2=O)cc1 | -8.9 | 3.6 | 26.0 | 0.8 | nt | nt
CC(OC(=O)c1cccc(S(=O)(=O)N2CCCC2)c1)C(=O)NC1CCCCC1C (stereo unspecified) | 0.0 | -5.6 | -10.2 | -1.3 | nt | nt
O=C(COC(=O)Cc1ccccc1F)NCc1ccccc1Cl | -2.8 | -1.4 | 0.7 | -0.4 | nt | nt
COCCCN(C(=O)C1=COCCO1)c1c(N)n(Cc2ccccc2)c(=O)[nH]c1=O | -1.9 | -5.6 | 2.1 | 3.6 | nt | nt
NC(=O)N/N=C/c1ccccc1OC(=O)c1cc2ccccc2oc1=O | -2.7 | -6.9 | 2.5 | 3.1 | nt | nt
COc1ccc(NS(=O)(=O)c2ccc(NN=Cc3ccc(C(=O)O)cc3)c([N+](=O)[O-])c2)cc1 | nt | nt | 5.6 | 0.3 | nt | nt
Nc1ccc2cc3ccccc3cc2c1 | -2.2 | 12.3 | 15.7 | 1.0 | nt | nt
Cc1oc2c(cc(NS(=O)(=O)c3ccc(C(C)C)cc3)c3ccccc32)c1C(=O)O | 2.3 | 27.4 | 54.1* | -1.2 | 62.6* | 28.0*
Cc1cc(N/N=C/c2ccc(O)c(C)c2O)nc(-c2ccccc2O)n1 | -2.9 | 22.8 | 62.1* | 1.6 | 53.4* | 24.1*
Cc1ccc2c(c1)c(N=Nc1cccc(C(=O)O)c1)c(O)n2C | -12.0 | 1.7 | 37.8* | 1.5 | 56.2* | 12.3* | DNA CAG DR=i
CCOc1ccc(Br)cc1S(=O)(=O)Nc1ccc(Cl)c(S(=O)(=O)N(C)C)c1 | -1.1 | -5.7 | 35.8* | -0.9 | 33.9 | 9.0*
COc1ccc(CCN2CC(C(=O)NCc3nc4ccccc4n3C)CCC2=O)cc1 (stereo unspecified) | -7.1 | -3.3 | -4.2 | 0.1 | nt | nt
O=C(Nc1ccccc1)Nc1nc2ncccn2c1-c1ccc(F)cc1 | nt | nt | 2.1 | nt | nt | nt
SMILES | bovine MsrA act | NadD inh | rCAG RNA binder | MsrA inh | rCAG binder conf | DNA CAG counter | others
Cc1ccc(Cc2c(-c3ccc(C)cc3)nc3c(C)cc(Br)cn23)cc1 | -2.7 | 11.0 | 41.4* | 1.0 | 8.8 | 6.3*
CC(C)c1ccc(/C=N/n2c(COc3ccccc3)n[nH]c2=S)cc1 | -1.1 | 3.9 | 36.2* | 0.7 | 47.5* | 11.4*
Cc1ccc(OCC(=O)Nc2ccc3c(c2)C(=O)NC3=O)cc1 | -2.2 | -26.8 | -1.7 | 0.2 | nt | nt
Cc1c2ccncc2cc2c1[nH]c1ccccc12 | -1.8 | 0.3 | 11.4 | 0.3 | nt | nt
O=C1/C(=C/c2cccs2)SC(=S)N1NS(=O)(=O)c1ccccc1 | -1.5 | 1.8 | 53.5* | 2.2 | 29.9 | 6.8*
COC(=O)C(Cc1ccccc1)NC(=O)CCc1c[nH]c2ccccc12 (stereo unspecified) | 0.1 | -7.9 | -1.6 | 0.9 | nt | nt
Cc1ccc(-c2n[nH]c(=S)n2/N=C/C=C\c2ccccc2[N+](=O)[O-])cc1 | 0.9 | 24.0 | 34.9* | 2.8 | 33.0 | 10.7*
c1coc(-c2nc3c([nH]2)CCc2nonc2-3)c1 | 1.9 | -2.8 | 41.9* | 1.7 | 8.7 | 2.6
Cc1cc(C)n(-c2cc(N3CCN(S(=O)(=O)c4ccc(C)c(C)c4)CC3)ccc2[N+](=O)[O-])n1 | -0.9 | 14.0 | -1.6 | -0.2 | nt | nt
O=Cc1ccc(N2N=C(c3ccccc3)CC2c2ccccc2)cc1 (stereo unspecified) | -3.9 | 0.5 | 7.6 | 1.6 | nt | nt
O=C(CCNc1n[nH]c(=O)[nH]c1=O)N/N=C/c1ccccc1Br | -4.1 | 4.9 | 0.3 | -0.6 | nt | nt
COc1cc(NC(=O)N2CCc3nc(NCc4cccc(Oc5ccccc5)c4)ncc3C2)cc(OC)c1OC | -3.4 | -0.8 | 6.9 | 0.9 | nt | nt
CSc1ncccc1C(=O)OCC(=O)NC1CCC(C)CC1 (stereo unspecified) | -2.5 | -4.7 | -0.9 | 0.3 | nt | nt
CC(=O)Nc1ccc(Nc2nc3ccccc3nc2NS(=O)(=O)c2ccc(Cl)c([N+](=O)[O-])c2)cc1 | -4.3 | 12.0 | 91.2* | 0.4 | 93.2* | 76.4*
CCOC(=O)Cc1cc(=O)n2[nH]cc(-c3cccc(Br)c3)c2n1 | -3.6 | 9.8 | 67.0* | 2.4 | 53.2* | 17.3*
COc1ccc(CC(=O)NNC(=O)COc2ccc(Cl)cc2C)cc1S(=O)(=O)N1CCOCC1 | -5.8 | -6.6 | 1.9 | -0.9 | nt | nt
Clc1ccc(/C=N/Nc2ncnc3nc[nH]c23)cc1 | -3.3 | -4.6 | 2.7 | 3.9 | nt | nt
